Among all 39,000 compounds or so, about 1,500 (3.8%) were called active. The entries come from a sample that favours actives as a whole.

In the assay the test system is HSkMC (human skeletal muscle cells). In words: cytotoxicity call (relative viability < 0.9). The note with it: 10 µM.
In the case of `C[C@H]1CCCCO[C@H](CN(C)CC2CC2)[C@@H](C)CN([C@@H](C)CO)C(=O)c2cc(NC(=O)C3CCCCC3)ccc2O1`, the cytotoxicity call is “inactive”.
The value for `COc1ccc(CN(C)C[C@@H]2OCCCC[C@@H](C)Oc3ccc(NC(=O)Nc4ccc(F)cc4)cc3C(=O)N([C@@H](C)CO)C[C@H]2C)cc1` was “inactive”.
`C[C@H]1CCCCO[C@H](CN(C)Cc2ccc(Cl)c(Cl)c2)[C@@H](C)CN([C@@H](C)CO)C(=O)c2cc(NC(=O)c3ccccc3)ccc2O1`: the cytotoxicity call is “active”.
As to `COc1ccc2c3c(n(c2c1)C)[C@@H](CO)N(C[C@]13CN(C1)C(=O)c1ccncc1)C(=O)C1CCOCC1`, the cytotoxicity call is “inactive”.
The value for `Cc1noc(C)c1NC(=O)Nc1cccc2c1O[C@H](CN(C)Cc1ccc(C(F)(F)F)cc1)[C@H](C)CN([C@H](C)CO)C2=O` was “inactive”; that for `C[C@H]1CCCCO[C@@H](CN(C)Cc2ccc(C(=O)O)cc2)[C@@H](C)CN([C@@H](C)CO)C(=O)c2cc(NC(=O)c3ccccc3)ccc2O1` was “inactive”; that for `CO[C@@H]1CN(C)C(=O)c2cc(NC(=O)Nc3ccccc3)ccc2OC[C@@H](C)N(C(=O)CN(C)C)C[C@@H]1C` was “inactive”.
The value for `C=CCN1C(=O)[C@@]2(O[C@@H](CCO)[C@H]([Si](C)(C)c3ccc(OC)cc3)[C@H]2C)c2cc(N3C(=O)c4cccc5cccc3c45)ccc21` was “active”.
Next, `COC(=O)C[C@H]1CC[C@@H]2[C@H](COC[C@H](O)CN2S(=O)(=O)c2cn(C)cn2)O1`: “inactive”; `C[C@@H]1CN([C@H](C)CO)C(=O)c2cc(C#CC3(O)CCCC3)cnc2O[C@H]1CN(C)C(=O)Cc1ccccc1`: “inactive”; `C[C@H]1CN([C@@H](C)CO)C(=O)c2cc(-c3ccc(C(=O)N(C)C)cc3)cnc2O[C@@H]1CN(C)C(=O)c1ccncc1`: “inactive”.
With `CCn1c(N)c(C(N)=O)sc1=S`, the cytotoxicity call is “inactive”.
For `COc1cccc(CNC(=O)C[C@H]2C=C[C@H](NC(=O)C3CCOCC3)[C@@H](CO)O2)c1`, the cytotoxicity call is “inactive”.
Regarding `[N-]=[N+]=Nc1ccccc1[C@H]1OC(c2ccc(OCCCO)cc2)=N[C@@]1(CCS(=O)(=O)c1ccccc1)C(=O)N1CCCCC1`, the cytotoxicity call was “inactive”.
Next, `C[C@@H]1CN([C@H](C)CO)C(=O)c2cc(NS(C)(=O)=O)ccc2O[C@@H](C)CCCCO[C@@H]1CN(C)C(=O)CCCN(C)C`: “inactive”.
In the case of `C[C@@H]1CN([C@@H](C)CO)C(=O)c2cc(NC(=O)NC3CCCCC3)ccc2O[C@@H](C)CCCCO[C@H]1CN(C)Cc1ccc(Cl)c(Cl)c1`, the cytotoxicity call is “inactive”.
As to `Cc1noc(C)c1NC(=O)Nc1cccc2c1O[C@H](CN(C)Cc1ccc(Oc3ccccc3)cc1)[C@@H](C)CN([C@H](C)CO)C2=O`, the cytotoxicity call is “inactive”.
The value for `CCCCn1c(-c2ccccc2)nc(-c2ccccc2)c1CN(Cc1ccc2c(c1)OCO2)Cc1ccc2c(c1)OCO2` was “inactive”; that for `C[C@H](CO)N1C[C@H](C)[C@H](CN(C)S(C)(=O)=O)OCCCC[C@H](C)Oc2ccc(NC(=O)CCCN(C)C)cc2C1=O` was “inactive”.
Next, `C[C@@H]1CN([C@@H](C)CO)C(=O)Cc2cc(NC(=O)C3CCCCC3)ccc2O[C@H]1CN(C)Cc1ccc(Oc2ccccc2)cc1`: “inactive”; `COCC(=O)Nc1ccc2c(c1)OC[C@@H](C)N(Cc1ccccc1OC)C[C@@H](C)[C@H](OC)CN(C)C2=O`: “inactive”; `Cc1noc(C)c1NC(=O)N(C)C[C@H]1OCCCC[C@@H](C)Oc2ccc(NS(=O)(=O)c3ccc(F)cc3)cc2C(=O)N([C@@H](C)CO)C[C@@H]1C`: “inactive”.
Next, `COc1ccc(NC(=O)Nc2cccc3c2O[C@@H](CN(C)Cc2ccc(Oc4ccccc4)cc2)[C@@H](C)CN([C@H](C)CO)C3=O)cc1`: “active”; `COc1ccccc1-c1ccc2c(c1)O[C@@H](CN(C)S(=O)(=O)c1ccccc1)[C@H](C)CN([C@@H](C)CO)S2(=O)=O`: “inactive”; `COc1ccc(NC(=O)Nc2ccc3c(c2)C(=O)N([C@@H](C)CO)C[C@@H](C)[C@@H](CN(C)C(=O)Nc2ccc4c(c2)OCO4)OCCCC[C@@H](C)O3)cc1`: “inactive”.
With `CC(=O)NCC(=O)N1CCC2(CC1)CN(c1cnn(C)c1)C(=O)CO2`, the cytotoxicity call was “inactive”.
With `Cc1noc(C)c1NC(=O)N(C)C[C@H]1Oc2ccc(NC(=O)C3CC3)cc2CC(=O)N([C@@H](C)CO)C[C@H]1C`, the cytotoxicity call was “inactive”.
Next, `NCC1OC(OC2C(CO)OC(OC3C(O)C(N)CC(N)C3OC3OC(CN)C(O)C(O)C3N)C2O)C(N)C(O)C1O.O=S(=O)(O)O.O=S(=O)(O)O.O=S(=O)(O)O` (centres undefined): “inactive”.
In the case of `Cc1ccc(S(=O)(=O)Nc2ccc3c(c2)C(=O)N([C@@H](C)CO)C[C@H](C)[C@H](CN(C)Cc2ccccc2)OCCCC[C@@H](C)O3)cc1`, the cytotoxicity call is “inactive”.
As to `C[C@@H]1CCCCO[C@@H](CN(C)S(=O)(=O)c2cccs2)[C@@H](C)CN([C@H](C)CO)C(=O)c2cc(NC(=O)Nc3ccc4c(c3)OCO4)ccc2O1`, the cytotoxicity call was “inactive”.
Take `C[C@@H]1CCCCO[C@H](CN(C)CC2CC2)[C@@H](C)CN([C@H](C)CO)C(=O)c2cc(NS(=O)(=O)c3ccc(Cl)cc3)ccc2O1`: the cytotoxicity call was “inactive”.
The value for `CC[N+](CC)(CC)CCOc1ccc(/C=C/c2ccccc2)cc1` was “inactive”; that for `C[C@@H]1CN([C@@H](C)CO)C(=O)CCCn2cc(nn2)CO[C@H]1CN(C)C(=O)Nc1cccc(Oc2ccccn2)c1` was “inactive”.
The value for `Cc1noc(C)c1NC(=O)N(C)C[C@@H]1Oc2ccc(NC(=O)Nc3cccc4ccccc34)cc2C(=O)N([C@@H](C)CO)C[C@@H]1C` was “inactive”.
As to `C=CC[C@@H](CC(=O)N[C@H](CO)Cc1ccccc1)C(=O)N[C@H](COC(=O)[C@@H](CC=C)Cc1ccc(F)cc1)Cc1c[nH]c2ccccc12`, the cytotoxicity call is “inactive”.
Next, `O=C(C[C@@H]1C[C@H]2c3cc(NC(=O)C4CCOCC4)ccc3O[C@H]2[C@H](CO)O1)NCc1ccc2c(c1)OCO2`: “inactive”; `CCOC(=O)c1c(CN2CCN(c3ccccc3)CC2)n(C2CCCCC2)c2cc(Br)c(O)cc12`: “active”; `O=C(C[C@H]1C[C@H]2c3cc(NS(=O)(=O)c4ccc(F)cc4)ccc3O[C@H]2[C@@H](CO)O1)NCc1ccccc1F`: “inactive”.
The value for `C[C@H]1CN([C@@H](C)CO)C(=O)Cc2cc(NS(=O)(=O)c3ccc(F)cc3)ccc2O[C@H]1CN(C)Cc1ccc(-c2ccccc2)cc1` was “active”; that for `CC(C)NC(=O)Nc1ccc2c(c1)C(=O)N([C@@H](C)CO)C[C@@H](C)[C@@H](CN(C)S(C)(=O)=O)OCCCC[C@@H](C)O2` was “inactive”.
With `C[C@H]1CN([C@@H](C)CO)C(=O)c2cc(NS(=O)(=O)c3ccc(F)cc3)ccc2O[C@@H]1CN(C)Cc1ccc(-c2ccccc2)cc1`, the cytotoxicity call was “inactive”.
The value for `Cc1noc(C)c1S(=O)(=O)Nc1ccc2c(c1)C(=O)N([C@H](C)CO)C[C@H](C)[C@@H](CN(C)S(C)(=O)=O)OCCCC[C@H](C)O2` was “inactive”.
Next, `COC1C(OC(N)=O)C(O)C(Oc2ccc3c([O-])c(NC(=O)c4ccc(O)c(CC=C(C)C)c4)c(=O)oc3c2C)OC1(C)C.[Na+]` (centres undefined): “inactive”.
Next, `C[C@@H]1CN([C@H](C)CO)C(=O)c2cc(NC(=O)CCN3CCOCC3)ccc2O[C@H]1CN(C)S(=O)(=O)c1ccccc1`: “inactive”; `C[C@@H]1CN([C@H](C)CO)C(=O)c2cc(NC(=O)Nc3ccc(C(F)(F)F)cc3)ccc2O[C@@H]1CN(C)C(=O)Nc1ccccc1`: “inactive”; `C[C@H](CO)N1C[C@H](C)[C@H](CN(C)S(C)(=O)=O)Oc2ccc(NC(=O)Nc3ccccc3)cc2CC1=O`: “active”.
Take `Nc1ncnc2c1ncn2[C@H]1C[C@H](O)[C@@H](CO)O1`: the cytotoxicity call is “inactive”.
The value for `CO[C@H]1/C=C\O[C@@]2(C)Oc3c(C)c(O)c4c(O)c(c(/C=N/N=C/N5CCCCC5)c(O)c4c3C2=O)NC(=O)/C(C)=C\C=C/[C@H](C)[C@H](O)[C@@H](C)[C@@H](O)[C@@H](C)[C@H](OC(C)=O)[C@@H]1C` was “active”.
As to `COc1ccc(S(=O)(=O)N(C)C[C@H]2Oc3ccc(NS(C)(=O)=O)cc3C(=O)N([C@H](C)CO)C[C@@H]2C)cc1`, the cytotoxicity call was “inactive”.
The value for `CC(C)NC(=O)N(C)C[C@H]1Oc2c(NS(=O)(=O)c3ccc(Cl)cc3)cccc2C(=O)N([C@@H](C)CO)C[C@@H]1C` was “inactive”; that for `C[C@@H]1CN([C@@H](C)CO)C(=O)c2cc(NS(=O)(=O)c3cn(C)cn3)ccc2O[C@@H](C)CCCCO[C@@H]1CN(C)S(=O)(=O)c1ccccc1` was “inactive”; that for `COc1ccccc1CNC(=O)C[C@H]1C[C@@H]2c3cc(NC(=O)c4cccnc4)ccc3O[C@@H]2[C@H](CO)O1` was “inactive”.
In the case of `C[C@@H]1CCCCO[C@H](CN(C)Cc2ccc(C(F)(F)F)cc2)[C@H](C)CN([C@@H](C)CO)C(=O)c2cc(NC(=O)Nc3ccccc3)ccc2O1`, the cytotoxicity call is “inactive”.
The value for `C[C@H]1CN([C@@H](C)CO)C(=O)Cc2cc(NC(=O)Nc3ccc(F)cc3)ccc2O[C@H]1CN(C)CC1CCCCC1` was “active”; that for `COC(=O)CCn1ccc(=O)[nH]c1=O` was “inactive”.
Consider `C=CCC[C@@H](Cc1ccc(F)cc1)C(=O)O[C@@H](CNC(=O)[C@@H](CC=C)CC(=O)N(CCO)Cc1ccccc1)c1ccccc1`, for which the cytotoxicity call is “active”.
Next, `CN(C)Cc1cn(CC[C@@H]2CC[C@H](NC(=O)Cc3cccnc3)[C@H](CO)O2)nn1`: “inactive”.
`C[C@@H]1CN([C@H](C)CO)C(=O)c2cccc(NC(=O)C3CC3)c2O[C@@H]1CN(C)Cc1ccc(-c2ccccc2)cc1`: the cytotoxicity call is “inactive”.
Consider `COC(=O)C[C@H]1CC[C@H](N)[C@@H](CO)O1`, for which the cytotoxicity call was “inactive”.

Values taken from the antibiotic and cytotoxicity screens of Wong et al. (2023).
